Reference: the OligoGym collection

The sequences below were run against GPR64 (assay: pooled miR-30 sensor sort-seq; sequence = guide strand). Conditions: shRNA.

Row | Sequence | sensor-assay potency score (higher = more potent)
1 | TTGAATACTGGTTTTTCGCTGG | 0.838
2 | ATTATCAGTATCTTCTTCCAGG | -0.212
3 | TAGTGTTGACATTCGCAGGGGC | 0.711
4 | TTGAAGAGCTGGACACTCCTTG | 0.677
5 | TAGTCTACTCTCCTGTTCCTAA | -0.669
6 | TTCTATAATCTGACTACTGGGG | -0.476
7 | TAAGCTTAAAGTAACATCTGGA | 0.962
8 | TAAAGTAACATCATTGAGGCTT | 0.0974
9 | TTGGTTTACAGTCTGCTTCTTT | 0.449
10 | TAACAATCAACAATGTACCATG | -0.826
11 | TACATGTAGCAACAATAGCAGT | -1.27
12 | TAGTGTATTGTTTAAAACCAAC | -1.45

The sequences below were run against GPRC5B in the same assay as above. Conditions: shRNA.

Row | Sequence | sensor-assay potency score (higher = more potent)
13 | TTGGGAAATCCTGCTGTTCGGA | -0.702
14 | ATGAGCATCAGGAGCAGTGTGA | -1.27
15 | ATACACGTTGCTTCTAAACGGA | -0.0127
16 | TACACGTTGCTTCTAAACGGAG | -1.35
17 | TGCTGCAGCTTGACATTGCCGA | -0.579
18 | TTCCACCTCTTGAACTTGCCGC | -0.546
19 | TTCGGAGAGCTGCATTGTGTTC | -1.86
20 | AAGAGGTACATGGTCATCCAGG | -1.02
21 | TTGTTCTCCATATAGGCCCGCG | -1.02
22 | TTGAGCACGACGGCCATCTCAG | -1.15
23 | TTGAACTTGCCGCACAGAGTGA | -0.846
24 | TACCATGTCGTAGATGAGGGCC | -0.116
